# Test results published in PMC8384837, “Expanding the binding specificity for RNA recognition by a PUF domain”.
# Changes are numbered by the printed parent chain.
# How the values were obtained:
# Experiment in all cases: yeast three-hybrid, YBZ-1, SC-Leu-His + 0.5 mM 3-AT, 4 days
# Conditions in all cases: tags: N-Gal4 AD-HA kept; label: inside an RPR1-promoter hybrid RNA with tandem MS2 sites; ssRNA
# [1] = biological target: PUM1 PUF domain R7-AVR (Homo sapiens, UniProt Q14671 828-1176, S1079A;N1080V;E1083R)
# How it was run: (§1)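 The interaction score is the logarithmic change in variant frequency from input to selection. It uses log2, with a pseudocount of 1 for absent variants, and frequencies came from PCR-amplified, Illumina-sequenced repeat regions. The libraries were Pumilio-1 PUF domains randomized at the three base-contacting residues per repeat, co-expressed with matching RNA elements in strain YBZ-1 (LexA–MS2 coat fusion, HIS3 reporter). Plating lasted four days on SC-Leu (input) or SC-Leu-His + 0.5 mM 3-AT (selection).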
# [2] = biological target: PUM1 PUF domain R7-KRE (Homo sapiens, UniProt Q14671 828-1176, S1079K;N1080R)
# How it was run: as §1
# [3] = biological target: PUM1 PUF domain R1-RRT (Homo sapiens, UniProt Q14671 828-1176, S863R;Q867T)
# Sequence of PUM1 PUF domain R1-RRT (Q14671 828-1176 S863R/Q867T): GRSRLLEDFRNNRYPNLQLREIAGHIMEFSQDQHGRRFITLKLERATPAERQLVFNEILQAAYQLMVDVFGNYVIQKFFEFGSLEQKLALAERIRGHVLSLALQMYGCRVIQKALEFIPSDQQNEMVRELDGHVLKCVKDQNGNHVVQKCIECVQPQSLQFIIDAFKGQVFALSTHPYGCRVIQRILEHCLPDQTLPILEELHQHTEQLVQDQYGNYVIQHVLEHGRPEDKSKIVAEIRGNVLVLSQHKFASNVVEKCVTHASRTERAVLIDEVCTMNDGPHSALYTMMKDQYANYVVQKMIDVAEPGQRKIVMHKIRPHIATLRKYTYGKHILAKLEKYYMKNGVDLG
# How it was run: as §1
# [4] = biological target: PUM1 PUF domain R7-QRK (Homo sapiens, UniProt Q14671 828-1176, S1079Q;N1080R;E1083K)
# How it was run: as §1
# [5] = biological target: T1, PUM1 PUF domain R6-AYR (Homo sapiens, UniProt Q14671 828-1176, N1043A;Q1047R)
# T1 sequence: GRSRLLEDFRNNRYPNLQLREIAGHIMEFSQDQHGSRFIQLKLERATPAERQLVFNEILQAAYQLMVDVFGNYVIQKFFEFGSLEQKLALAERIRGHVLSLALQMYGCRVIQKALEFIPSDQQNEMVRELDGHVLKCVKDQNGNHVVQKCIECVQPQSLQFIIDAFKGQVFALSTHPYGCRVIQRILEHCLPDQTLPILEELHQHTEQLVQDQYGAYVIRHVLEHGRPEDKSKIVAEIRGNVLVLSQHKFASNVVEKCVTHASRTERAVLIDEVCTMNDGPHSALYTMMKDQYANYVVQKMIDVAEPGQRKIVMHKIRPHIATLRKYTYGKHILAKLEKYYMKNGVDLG
# How it was run: as §1
# [6] = biological target: PUM1 PUF domain R3-IWK (Homo sapiens, UniProt Q14671 828-1176, C935I;R936W;Q939K)
# How it was run: as §1
# [7] = biological target: PUM1 PUF domain R8-FFR (Homo sapiens, UniProt Q14671 828-1176, N1122F;Y1123F;Q1126R)
# How it was run: as §1
# [8] = biological target: PUM1 PUF domain R8-SYP (Homo sapiens, UniProt Q14671 828-1176, N1122S;Q1126P)
# How it was run: as §1
# [9] = biological target: T2, PUM1 PUF domain R6-FYL (Homo sapiens, UniProt Q14671 828-1176, N1043F;Q1047L)
# T2 sequence: T1 sequence with A216F, R220L
# How it was run: as §1
# [10] = biological target: PUM1 PUF domain R8-LFR (Homo sapiens, UniProt Q14671 828-1176, N1122L;Y1123F;Q1126R)
# How it was run: as §1
# [11] = biological target: T3, PUM1 PUF domain R6-IYC (Homo sapiens, UniProt Q14671 828-1176, N1043I;Q1047C)
# T3 sequence: T1 sequence with A216I, R220C
# How it was run: as §1
# [12] = biological target: PUM1 PUF domain R4-RVY (Homo sapiens, UniProt Q14671 828-1176, N971R;H972V;Q975Y)
# How it was run: as §1
# [13] = biological target: PUM1 PUF domain R8-RWA (Homo sapiens, UniProt Q14671 828-1176, N1122R;Y1123W;Q1126A)
# How it was run: as §1
# [14] = biological target: PUM1 PUF domain R5-FRN (Homo sapiens, UniProt Q14671 828-1176, C1007F;Q1011N)
# How it was run: as §1
# [15] = biological target: PUM1 PUF domain R5-YRR (Homo sapiens, UniProt Q14671 828-1176, C1007Y;Q1011R)
# How it was run: as §1
# [16] = biological target: PUM1 PUF domain R3-APS (Homo sapiens, UniProt Q14671 828-1176, C935A;R936P;Q939S)
# How it was run: as §1
# [17] = biological target: PUM1 PUF domain R5-RYL (Homo sapiens, UniProt Q14671 828-1176, C1007R;R1008Y;Q1011L)
# How it was run: as §1
# [18] = biological target: PUM1 PUF domain R5-GTE (Homo sapiens, UniProt Q14671 828-1176, C1007G;R1008T;Q1011E)
# How it was run: as §1
# [19] = biological target: PUM1 PUF domain R3-TVE (Homo sapiens, UniProt Q14671 828-1176, C935T;R936V;Q939E)
# How it was run: as §1
# [20] = biological target: PUM1 PUF domain R8-KYR (Homo sapiens, UniProt Q14671 828-1176, N1122K;Q1126R)
# How it was run: as §1
sequence,measurement,setting,value
GGCUAGAACUAGUGGAUCCCCCGGCGCCCGGCGGCUCGAGCCCGGGUAAGUUUAAAUAGUCUGCAUGCCGCCGGGCGCCAUGCCUGCAGGUCGACUCUAGAAAACAUG,binding signal,[1],3.46 log2 enrichment (interaction score)
same,binding signal,[2],3.62 log2 enrichment (interaction score)
GGCUAGAACUAGUGGAUCCCCCGGCGCCCGGCGGCUCGAGCCCGGGUAAGUGUAAAUGGUCUGCAUGCCGCCGGGCGCCAUGCCUGCAGGUCGACUCUAGAAAACAUG,binding signal,[3],1.65 log2 enrichment (interaction score)
GGCUAGAACUAGUGGAUCCCCCGGCGCCCGGCGGCUCGAGCCCGGGUAAGUAUAAAUAGUCUGCAUGCCGCCGGGCGCCAUGCCUGCAGGUCGACUCUAGAAAACAUG,binding signal,[4],3.05 log2 enrichment (interaction score)
GGCUAGAACUAGUGGAUCCCCCGGCGCCCGGCGGCUCGAGCCCGGGUAAGUGCAAAUAGUCUGCAUGCCGCCGGGCGCCAUGCCUGCAGGUCGACUCUAGAAAACAUG,binding signal,[5],3.72 log2 enrichment (interaction score)
GGCUAGAACUAGUGGAUCCCCCGGCGCCCGGCGGCUCGAGCCCGGGUAAGUGUAAUUAGUCUGCAUGCCGCCGGGCGCCAUGCCUGCAGGUCGACUCUAGAAAACAUG,binding signal,[6],3.81 log2 enrichment (interaction score)
GGCUAGAACUAGUGGAUCCCCCGGCGCCCGGCGGCUCGAGCCCGGGUAAGUCUAAAUAGUCUGCAUGCCGCCGGGCGCCAUGCCUGCAGGUCGACUCUAGAAAACAUG,binding signal,[4],2.27 log2 enrichment (interaction score)
same,binding signal,[2],4.01 log2 enrichment (interaction score)
GGCUAGAACUAGUGGAUCCCCCGGCGCCCGGCGGCUCGAGCCCGGGUAAGUGUAAAUAGUCUGCAUGCCGCCGGGCGCCAUGCCUGCAGGUCGACUCUAGAAAACAUG,binding signal,[7],4.42 log2 enrichment (interaction score)
same,binding signal,[5],6.13 log2 enrichment (interaction score)
same,binding signal,[8],4.16 log2 enrichment (interaction score)
same,binding signal,[9],3.73 log2 enrichment (interaction score)
same,binding signal,[10],4.31 log2 enrichment (interaction score)
same,binding signal,[11],3.57 log2 enrichment (interaction score)
same,binding signal,[12],5.94 log2 enrichment (interaction score)
same,binding signal,[13],4.01 log2 enrichment (interaction score)
same,binding signal,[14],1.74 log2 enrichment (interaction score)
same,binding signal,[15],1.76 log2 enrichment (interaction score)
same,binding signal,[16],3.64 log2 enrichment (interaction score)
GGCUAGAACUAGUGGAUCCCCCGGCGCCCGGCGGCUCGAGCCCGGGUAAGUGUCAAUAGUCUGCAUGCCGCCGGGCGCCAUGCCUGCAGGUCGACUCUAGAAAACAUG,binding signal,[14],2.94 log2 enrichment (interaction score)
same,binding signal,[15],3.31 log2 enrichment (interaction score)
same,binding signal,[17],2.69 log2 enrichment (interaction score)
GGCUAGAACUAGUGGAUCCCCCGGCGCCCGGCGGCUCGAGCCCGGGUAAGUGUGAAUAGUCUGCAUGCCGCCGGGCGCCAUGCCUGCAGGUCGACUCUAGAAAACAUG,binding signal,[18],3.8 log2 enrichment (interaction score)
same,binding signal,[17],3.39 log2 enrichment (interaction score)
GGCUAGAACUAGUGGAUCCCCCGGCGCCCGGCGGCUCGAGCCCGGGUAAGUGUUAAUAGUCUGCAUGCCGCCGGGCGCCAUGCCUGCAGGUCGACUCUAGAAAACAUG,binding signal,[15],1.61 log2 enrichment (interaction score)
GGCUAGAACUAGUGGAUCCCCCGGCGCCCGGCGGCUCGAGCCCGGGUAAGUGUAAGUAGUCUGCAUGCCGCCGGGCGCCAUGCCUGCAGGUCGACUCUAGAAAACAUG,binding signal,[19],6.09 log2 enrichment (interaction score)
GGCUAGAACUAGUGGAUCCCCCGGCGCCCGGCGGCUCGAGCCCGGGUAAGUGUAAAUUGUCUGCAUGCCGCCGGGCGCCAUGCCUGCAGGUCGACUCUAGAAAACAUG,binding signal,[3],4.21 log2 enrichment (interaction score)
GGCUAGAACUAGUGGAUCCCCCGGCGCCCGGCGGCUCGAGCCCGGGUAAGCGUAAAUAGUCUGCAUGCCGCCGGGCGCCAUGCCUGCAGGUCGACUCUAGAAAACAUG,binding signal,[7],4.67 log2 enrichment (interaction score)
same,binding signal,[10],4.59 log2 enrichment (interaction score)
same,binding signal,[13],4.94 log2 enrichment (interaction score)
same,binding signal,[20],6.62 log2 enrichment (interaction score)
GGCUAGAACUAGUGGAUCCCCCGGCGCCCGGCGGCUCGAGCCCGGGUAAGUGUAAAUCGUCUGCAUGCCGCCGGGCGCCAUGCCUGCAGGUCGACUCUAGAAAACAUG,binding signal,[3],4.11 log2 enrichment (interaction score)
